# Source: PubChem BioAssay
# An excerpt weighted towards active compounds, which were near 4.8% of everything screened.
# hgDAF12 agonist: H. glycines DAF-12 receptor agonists, primary screen, cell-based, luminescence, HEK293, GAL4 fusion, UAS-luciferase | Nuclear hormone receptor DAF-12 (Heterodera glycines), GAL4 fusion | HEK293 GAL4-hgDAF12 UAS-luciferase reporter, agonist luminescence; normalized to butyrate control | activation, % at 6.8 µM | 370,000 tested, 1.8% active;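 active = activation above a cutoff set at the mean of all screened compounds plus 3 SD, cut at about 10% in these data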;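 note: 0% = DMSO wells and 100% = sodium butyrate wells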
# ssDAF12 agonist: S. stercoralis DAF-12 nuclear receptor activators, primary screen, cell-based, luminescence, HEK293, GRIP1 co-expression, lit1-tk-luc | Nuclear hormone receptor DAF-12 (Strongyloides stercoralis) | HEK293 ssDAF-12/GRIP1 lit1-tk-luc reporter; % of 3 µM dafachronic acid response | activation, % at 6.8 µM | 370,000 tested, 1% active | AID 652126, 2013;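 active = activation above the mean over all tested compounds plus 3 SD, cut at about 0.9% in these data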;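 note: 0% = DMSO-only wells and 100% = 3 µM delta7-dafachronic acid wells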
# SMARCA2 act: SMARCA2 (BRM) function activators, primary screen, cell-based, luminescence, high throughput. 370,000 tested, 1% active. MG213 cells, MMTV-luciferase reporter, dexamethasone, overnight. activation, % at 9.1 µM. AID 652017, 2013; in the data active = activation above about 7.8%;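 note: 0% = vehicle wells and 100% = reference activator wells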
# DAX1 inh-1: DAX1 (NR0B1) inhibitors, primary screen, cell-based, HEK293, Gal4-DAX1, luciferase luminescence; inhibition, % at 6.75 µM; Nuclear receptor subfamily 0 group B member 1 (Homo sapiens), P51843; HEK293 Gal4-DAX1 luciferase reporter; 340,000 tested, 0.99% active;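 active = inhibition above the mean over all tested compounds plus 3 SD, cut at about 4.2% in these data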;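 note: 0% = DAX1-transfected cells with DMSO and 100% = empty-vector control cells with DMSO; inhibition shows as a rise in luminescence from relieved DAX1 repression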
# Target sequence (P51843 207-470 limits assumed): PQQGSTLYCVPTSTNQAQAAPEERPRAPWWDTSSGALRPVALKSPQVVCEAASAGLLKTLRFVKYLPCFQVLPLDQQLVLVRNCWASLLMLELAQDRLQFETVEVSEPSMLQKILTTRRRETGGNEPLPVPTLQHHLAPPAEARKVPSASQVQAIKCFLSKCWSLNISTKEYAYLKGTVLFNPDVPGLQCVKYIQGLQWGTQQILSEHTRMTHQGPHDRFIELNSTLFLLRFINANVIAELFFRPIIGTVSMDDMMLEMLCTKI
# hcDAF12 agonist: H. contortus DAF-12 nuclear receptor activators, primary screen, cell-based, luminescence, HEK293, lit1-tk-luc reporter | 370,000 tested, 1.4% active | HEK293 hcDAF-12 lit1-tk-luc reporter; 0% DMSO, 100% Δ7-dafachronic acid | activation, % at 6.8 µM;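 active = activation above the mean of all tested compounds plus 3 SD, cut at about 5.5% in these data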;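 note: 100% = response to 3 µM Δ7-dafachronic acid high control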
# DAX1 inh-2: DAX1 (NR0B1) inhibitors on StAR promoter, primary screen, cell-based, luminescence, SF-1 (NR5A1), full-length DAX-1. HEK293T StAR-luciferase reporter, SF-1/DAX-1 repression relief. inhibition, % at 6.8 µM. 370,000 tested, 1.1% active;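 active = inhibition above the mean over all tested compounds plus 3 SD, cut at about 3.6% in these data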;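 note: 0% = DAX-1 cells with DMSO and 100% = cells lacking DAX-1 with DMSO; higher inhibition means more luminescence from relief of DAX-1 repression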
# hgDAF12 ag: H. glycines DAF-12 receptor agonists, confirmation, cell-based, luminescence, HEK293, GAL4-LBD fusion; HEK293 GAL4-hgDAF12 luciferase reporter, agonist mode; percent of butyrate response; 3,300 tested, 80% active; shares compounds with hgDAF12 agonist; AID 743050, 2013; activation, % at 6.8 µM;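 active = mean activation over triplicate wells above the hit cutoff derived from the earlier primary screen, cut at about 11% in these data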;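 note: 0% = DMSO low control and 100% = 2 mM sodium butyrate high control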
# LXRb DAF12 ctr: LXR agonists, Gal4 luciferase reporter, confirmation, counter-screen for hgDAF-12 agonist project, cell-based, luminescence, HEK293, H. glycines campaign | 3,300 tested, under 10 active | AID 743051, 2013 | activation, % at 6.8 µM | 24 h | shares compounds with hgDAF12 agonist;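 active = mean activation of the triplicate above a set limit carried over from the primary screen, none filed active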
# * marks the source's active call; other numbers are inactive results; . = not tested or not shown.
SMILES,hgDAF12 agonist,ssDAF12 agonist,SMARCA2 act,DAX1 inh-1,hcDAF12 agonist,DAX1 inh-2,hgDAF12 ag,LXRb DAF12 ctr
O=C(COCc1ccccc1)N1CC[C@H]2[C@H](CCCN2Cc2cc(F)cc(F)c2)C1,4,-1,0,.,-1,0,.,.
O=C(O)c1ccc(N=NN2CCCCC2)cc1,14*,0,2,.,1,3,12*,1
CCN(C(=O)COC(=O)c1ccc(Sc2ncn[nH]2)c([N+](=O)[O-])c1)c1ccccc1,-4,0,1,.,0,0,.,.
COCc1cc(N2CCNC[C@H]2C)ccc1N1C[C@@H](C)O[C@@H](C)C1,-3,0,0,.,1,1,.,.
CN(/N=C/c1cccnc1)c1cnn(-c2ccc(F)c(Cl)c2)c(=O)c1Cl,0,-1,-6,1,0,0,.,.
CCCCc1ccc(Nc2ncnc3nc[nH]c23)cc1,13*,0,2,2,3,3,8,0
CCOC(=O)c1ccc(NC(=O)C2CC3CCC2C3)cc1 (stereo unspecified),14*,0,7.9*,.,6.5*,3,17*,1
Cc1ccc2nc(CCCc3nc4ccc(C)cc4[nH]3)[nH]c2c1,-4,-1,-1,0,-2,-1,.,.
COc1ccc2oc(C(=O)Nc3nc4ccccc4[nH]3)c(C)c2c1,25*,0,7,2,5,4.2*,18*,1
O=C(Nc1cccnc1)c1sc2cccc(F)c2c1Cl,17*,-1,1,1,6.0*,4.1*,15*,0
O=C(Nc1ccc(Br)cn1)c1ccc2nccnc2c1,4,0,5,0,1,2,.,.
Cc1cc(C(=O)CN2CCC(C)CC2)c(C)n1-c1ccc(F)cc1,14*,0,6,1,1,3,13*,1
O=C(/C=C/c1ccccc1)C1C(=O)c2ccccc2C1=O,22*,1,4,0,5,1,12*,0
CCNC(=O)c1sc2cc(C)ccc2c1Cl,15*,0,5,1,3,1,10,0
CC(=O)Nc1sc(C)c(C)c1CN1CCN(Cc2ccccc2)CC1,0,-1,-2,-1,0,0,.,.
O=C(C(=O)N1CCN(S(=O)(=O)c2cccc3ccccc23)CC1)c1cccc(C(F)(F)F)c1,0,1,-2,.,-1,-2,.,.
CCOC(=O)N/N=C/c1cn(CCCOc2ccc(C)cc2)c2ccccc12,17*,-1,2,-2,-3,0,5,0
CCC(=O)Nc1cccc(NC(=S)NC(=O)c2ccc(Cl)cc2Cl)c1,8,0,-1,-1,0,1,.,.
CC(C)N(Cc1nccn1C)C(=O)CCc1nnc(CCCc2ccccc2)o1,14*,0,2,1,4,1,10,0
Cn1cccc1CC(=O)NN=C/C=C\c1ccco1,7,0,-6,.,1,2,.,.
COc1ccc(-c2nn(-c3ccccc3)cc2/C=C2/SC(=S)N(CCC(=O)O)C2=O)cc1,4,-1,3,-1,-2,0,.,.
Fc1ccc(Cn2ccc(-c3cnc(-c4ccccc4)s3)n2)cc1,4,-1,0,0,2,-1,.,.
CCN(CC)C(=O)c1oc(=O)c2ccccc2c1-c1ccc(C)cc1,0,-1,-7,.,-3,-1,.,.
